USP28 inh – inhibitors of human USP28 deubiquitinase | inhibition, % at 25 µM | 3% of 47,000 active | AID 1645857, 2021 | Ubiquitin carboxyl-terminal hydrolase 28 (Homo sapiens), Q96RU2 | purified USP28, Ub-rhodamine cleavage fluorescence, 30 min
USP10 inh – inhibitors of human USP10 deubiquitinase | purified USP10, Ub-rhodamine fluorescence, 60 min | Ubiquitin carboxyl-terminal hydrolase 10 (Homo sapiens), Q14694 | 1.1% of 47,000 active | inhibition, % at 20 µM
USP17 block – inhibitors of human USP17 deubiquitinase | purified USP17, Ub-rhodamine cleavage fluorescence, 3 h | inhibition, % at 50 µM | 6.5% of 47,000 active
USP8 inh – inhibitors of human USP8 deubiquitinase; purified USP8, Ub-rhodamine cleavage fluorescence, 30 min; inhibition, % at 20 µM; 4.2% of 47,000 active; AID 1645853, 2021
USP30 block – inhibitors of human USP30 deubiquitinase; Ubiquitin carboxyl-terminal hydrolase 30 (Homo sapiens), Q70CQ3; purified USP30, Ub-rhodamine cleavage fluorescence; inhibition, % at 25 µM; 5.3% of 47,000 active; AID 1645860, 2021
Target sequence (Q70CQ3 whole entry, looked up): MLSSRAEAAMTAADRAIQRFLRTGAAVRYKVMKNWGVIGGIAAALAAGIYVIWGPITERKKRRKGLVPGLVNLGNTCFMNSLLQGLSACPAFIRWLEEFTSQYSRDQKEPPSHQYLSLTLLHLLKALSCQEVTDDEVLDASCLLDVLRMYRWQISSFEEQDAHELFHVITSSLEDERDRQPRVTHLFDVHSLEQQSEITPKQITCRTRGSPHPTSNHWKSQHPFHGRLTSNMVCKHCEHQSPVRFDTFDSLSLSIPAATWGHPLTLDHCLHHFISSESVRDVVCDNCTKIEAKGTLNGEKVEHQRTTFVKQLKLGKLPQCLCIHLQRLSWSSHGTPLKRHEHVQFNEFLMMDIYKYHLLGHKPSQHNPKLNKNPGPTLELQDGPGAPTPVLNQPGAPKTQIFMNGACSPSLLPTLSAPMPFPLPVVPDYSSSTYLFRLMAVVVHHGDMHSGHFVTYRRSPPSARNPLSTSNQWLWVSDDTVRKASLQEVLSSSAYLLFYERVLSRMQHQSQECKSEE
A number is an active result; - = inactive; . = not tested or not shown. Most compounds without a hit are left out; they make up all but 14% or so of the library. No stated cut-off is given here; in the data, active means inhibition above about 30%; inactive means the rest.

SMILES	USP28 inh	USP10 inh	USP17 block	USP8 inh	USP30 block
Cc1cn[nH]c1C1CCCCN1C(=O)c1cc(=O)n(C)c(=O)n1C (centres undefined)	-	-	-	-	-
O=C(Cn1ncc2cccn2c1=O)N1CCc2ccccc21	-	-	-	-	-
Cc1ccc2[nH]c(=O)c(CN(CC3COCCO3)C(=O)Nc3ccccc3Cl)cc2c1 (centres undefined)	-	-	.	-	-
CCOc1ccc(NC(=O)CN2CCN(Cc3cccc(C)c3)S2(=O)=O)cc1	-	-	-	-	-
COc1cccc2cc(C(=O)C3=C(O)C(=O)N(CCCN(C)C)C3c3ccco3)oc12 (centres undefined)	-	-	-	44	-
COc1ccc(-c2nc(SCC(=O)Nc3ccc(C(C)=O)cc3)n[nH]2)cc1	-	-	54	-	-
O=C(Nc1cccnc1)c1ccc(Oc2ccccc2)cc1	44	-	-	-	-
CC(C)n1nccc1-c1cnc(CC2CCN(S(C)(=O)=O)C2)cn1 (centres undefined)	-	-	-	-	-
CCOc1ccc(NC(=O)C(Cc2ccccc2)NS(=O)(=O)c2ccc3c(c2)CCN3C(C)=O)cc1 (centres undefined)	-	-	-	-	-
O=C(CSc1nc2ccccc2[nH]1)N1CCN(S(=O)(=O)/C=C/c2ccccc2)CC1	-	-	36	-	31
Cc1ccc(-n2c(=O)[nH]c3c(C(N)=O)nc(C4CCCCC4)nc32)cc1	-	-	-	-	-
CSc1nc(Oc2ccc(F)cc2)c2cnn(-c3ccccc3)c2n1	-	-	-	-	-
COc1ccc(-c2cc(C(=O)Nc3ccnn3Cc3ccccc3)no2)cc1	-	-	36.5	-	32.0
O=C(Cn1ncc2c(N3CCCC3)ncnc21)Nc1ccccc1F	-	-	-	-	-
Cc1cccc(C(=O)Nc2cc(C(C)(C)C)on2)c1	-	-	-	-	-
CCCC(=O)NCC(c1ccc2c(c1)CCN2C)N1CCOCC1 (centres undefined)	-	-	-	-	-
COc1cccc(C(=O)N2CCC3(CC2)CN(Cc2cccnc2)CC32CCN(C)C2=O)c1 (centres undefined)	-	-	-	-	-
O=C(Nc1nnc(Cc2ccccc2)s1)c1cc(=O)[nH]c2ccccc12	-	-	-	-	-
CCN(CC(=O)Nc1cccc(F)c1)Cc1nc2ccccc2c(=O)[nH]1	-	-	-	-	-
Cn1c(=O)c2c(nc(N3CCOCC3)n2C/C=C/c2ccccc2)n(C)c1=O	-	-	-	-	-
O=c1[nH]c2ccc(NCc3ccccc3OCc3ccc(Cl)cc3)cc2[nH]1	37	-	-	-	31
COc1ccc(C(=O)Nc2cc(F)c3[nH]c(=O)ccc3c2)cc1	-	-	39	-	35
Cc1onc(-c2ccccc2)c1CNS(=O)(=O)c1ccc2c(c1)OCCO2	-	-	-	-	-
O=c1c2cnc(N3CCN(c4ccccc4)CC3)nc2ccn1Cc1cccnc1	-	-	-	-	-
COCCNc1ccc(-c2ccc(Cl)cc2)nn1	-	-	-	-	-
SMILES	USP28 inh	USP10 inh	USP17 block	USP8 inh	USP30 block
Cc1ccc(NC(=O)CNc2nc(Nc3ccccc3)nc(Nc3ccccc3)n2)cc1	-	-	-	-	-
O=C(Cc1ccccc1)Nc1ccc2[nH]ncc2c1	-	-	-	61.3	-
COc1ccccc1C(=O)N1CCCC1c1nc(-c2ccccc2)n[nH]1 (centres undefined)	-	-	-	-	-
O=C(c1ccco1)N(c1ccc(Oc2ccccc2)cc1)c1nc2ccccc2s1	-	-	44.6	-	-
COc1ccc(-c2noc([C@@H]3C[C@H](NC(=O)c4ccccc4)CN3C)n2)cc1	-	-	-	-	-
COc1cccc(N2CCN(C(=O)CCNS(=O)(=O)c3ccc4c(c3)CCC(=O)N4)CC2)c1	-	-	58	-	-
Cc1c(C2CCCN(C(=O)c3ccn(C)n3)C2)n2c(nc1=O)CCC2 (centres undefined)	-	-	-	36	37
COc1ccc(-c2nn(-c3ccccc3)c3[nH]c(=O)c(CNCc4cccs4)cc23)cc1	-	-	-	82	-
CCOC(=O)c1c2ccc(OCc3ccc([N+](=O)[O-])cc3)cc2n2ccccc12	-	-	-	74	-
Cn1c(CCNC(=O)c2[nH]nc3c2CCc2ccccc2-3)nc2ccccc21	52	-	78	59	-
COc1cccc(-c2noc(C3CCCN3C(=O)Nc3ccccc3C)n2)c1 (centres undefined)	-	-	-	-	-
O=C(c1nnn(-c2ccc(F)cc2)n1)N(Cc1ccccc1)c1ccccn1	-	-	-	-	-
O=C(NCc1cc(F)cc(F)c1)c1c(O)c2cnn(Cc3ccccc3)c2[nH]c1=O	-	-	-	-	-
CC(C)CN1C[C@H]2CCN(C(=O)c3ccccn3)CC[C@H]2S1(=O)=O	-	-	-	-	-
O=C(O)c1cccc2oc(-c3cccc4oc(-c5ccccc5O)nc34)nc12	-	-	46	-	-
COc1cc(-n2c(=O)c3ccccc3n(Cc3cccc(F)c3)c2=O)cc(OC)c1OC	-	-	-	-	34.6
Cn1cc2c(n1)C(C(=O)NCCc1c[nH]c3ccc(F)cc13)CNC2 (centres undefined)	-	-	-	-	-
O=C(Cc1ccc(Cl)cc1)Nc1cc(-c2ccccn2)no1	-	-	40	-	-
CC(C)(C)OC(=O)N1CC2(Cc3ccccc3C(=O)N2)C1	-	-	-	-	-
Cc1cccc(S(=O)(=O)N2CCC3(CC2)OC(C(=O)NCC(C)C)Cn2ccnc23)c1 (centres undefined)	-	-	-	-	-
Cc1ccccc1CNC(=O)c1nnc(C(=O)Nc2ccc(F)cc2)s1	-	-	-	-	39
COc1ccc(CCNC(=O)c2ccc(Cn3c(=O)c4ccccc4n(CC(=O)Nc4cc(C)[nH]n4)c3=O)cc2)cc1OC	-	-	66	-	65
CCc1nc(N2CCCC2=O)sc1C(=O)Nc1cccc(C)c1	49	-	.	-	-
O=C(Nc1ccccc1Cl)c1csc(Cc2c(Cl)cccc2Cl)n1	-	-	37	-	48
CCc1nnc(-c2nnc(NC3CCN(C)CC3)c3ccccc23)o1	-	-	-	-	32
O=C(NC1(O)C(=O)c2ccccc2C1=O)c1ccc(-c2csnn2)cc1	-	-	85	93	32
COc1ccc2c(c1)C(=O)N(CCc1ccc(S(=O)(=O)NC(=O)NC3CCCCC3)cc1)C(=O)C2(C)C	-	-	-	-	47
CN(C)CCN1[C@H]2CCN(C(=O)CC3CC3)CC[C@@H]2Oc2ccccc2S1(=O)=O	-	-	-	-	-
CCNc1nc(SCC(C)=O)nc2sc3c(c12)CCC(C)C3 (centres undefined)	-	-	58	-	34

High-throughput results as filed in PubChem.
